Assay results from PubChem BioAssay (NCI).
Compounds without any hit were thinned out: in the full panel of roughly 79,000, 15% have a hit. Unmarked numbers belong to inactive results. Activity calls are given as the source filed them. Cut-off read from the data, not from the text of the source: active = growth inhibition above about 70%; inactive = the rest. Where a SMILES comes first, the peptide text is derived from it. The star is where a group is joined. Cbz = O=C(OCc1ccccc1)*; OBn = c1ccc(CO*)cc1

Experiment: NCI Yeast Anticancer Drug Screen. Data for the sgs1 mgt1 strain (AID 161);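 note: 0% = growth of cultures given vehicle only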
Conditions: S. cerevisiae sgs1 mgt1 strain, at 50.0 µM, hits give high values
How it was run: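 Read-out: growth inhibition vs vehicle controls. Cells: mutant yeast strain deficient in DNA damage repair.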

Row | SMILES | growth inhibition
1 | CC12CCC(/C(=C/N(O)/C=C3\C(=O)C4(C)CCC3C4(C)C)C1=O)C2(C)C | -30.1%
2 | COc1ccc(C(=O)OCc2ccccc2CN2CCOCC2)cc1 | -8.45%
3 | Cc1ccccc1C(=O)N(C(C)C)C(C)C | 7.2%
4 | CCCCCCCCCCCCCCCCCCCCCC(C)C | -10.9%
5 | CC1(C)CCCCC1=O | 7.1%
6 | Cc1cnc(NCCCCNc2ncc(C)c(-c3ccccc3O)n2)nc1-c1ccccc1O | -0.55%
7 | O=C(NC(CO)C(=O)N1CCCC1C(=O)OCc1ccccc1)OCc1ccccc1 (stereo not drawn) (Cbz-Ser-Pro-OBn; configuration not given here) | 7.05%
8 | COC(=O)c1cccc(=O)o1 | -18.4%
9 | CSC(=Nc1ccc([N+](=O)[O-])cc1C#N)NC(=O)c1ccccc1 | -29.1%
10 | COc1ccc(CCN=C2CCC(C(=O)NCCc3ccc(OC)c(OC)c3)N2)cc1OC (stereo not given) | 2.6%
11 | Cc1cccc(C)c1NC(=O)CCC(=O)CC(=O)C(C)C | -6.2%
12 | CC(=O)Nc1ccc(C2CC(c3ccc([N+](=O)[O-])cc3)=Nc3ccccc3S2)cc1 (stereo not given) | 34.1%
13 | Clc1cnnc2nc[nH]c12 | -24.2%
14 | CC(C)(C)C1CCC2c3c([nH]c4ncccc34)C3C(=O)N(c4ccccc4)C(=O)C3C2C1 (stereo not given) | 1.7%
15 | COc1cccc(N2C(=O)[C@H]3[C@H]4CC(C(C)(C)C)CC[C@H]4c4c([nH]c5ccccc45)[C@H]3C2=O)c1 (stereo not given in full) | 8.25%
16 | CC1(c2nc3ccccc3[nH]2)CCC(C(=O)O)C(C)(C)O1 (stereo not given) | -18.4%
17 | Cc1nc(C(N)=O)c(=O)[nH]c1C | 8%
18 | N#CC(C#N)=CNC(=S)Nc1ccc(Cl)c(Cl)c1 | 47.6%
19 | NC(CC(=O)O)C(=O)OCc1cccc(N=Nc2ccccc2)c1 (stereo not given) | -7.2%
20 | Cc1ccc(/C=N/n2c(Cc3ccccc3)n[nH]c2=O)cc1 | 3.65%

Row | SMILES | growth inhibition
21 | CC(C)=CCC/C(C)=C/CC/C(C)=C/C1CCC(=O)C1(C)C (stereo not given) | -43.2%
22 | O=C(CSc1cc(Cl)c(Cl)cc1Cl)Nc1cccc(Cl)c1 | 6.3%
23 | COc1ccc(C2Cc3cc(OC)c(OC)cc3C(c3ccccc3)N2)cc1OC (stereo not given) | 16.7%
24 | COc1ccc(Cc2cn(C)cc(Cc3ccc(OC)cc3)c2=O)cc1 | 7.15%
25 | O=C1CCCC(c2ccccc2)O1 (stereo not given) | 5.2%
26 | C[N+](C)(C)c1cc(Br)c(O)c(Br)c1 | 12%
27 | CCOC1(C)OC2OC(COC(C)=O)C(OC(C)=O)C(OC(N)=O)C2O1 (stereo not given) | -5.75%
28 | CC(=O)Nc1c(Cl)cc(N)cc1Cl | 2.3%
29 | CCN(CC)c1ccc(C=O)cc1 | -36.5%
30 | C=CNC(=S)n1nc(-c2ccccc2NC(=O)C(F)(F)F)c(=O)n(C(=S)NC=C)c1=S | 30.4%
31 | COc1cc(/C=C2\SC(=S)N(/C=C(/C#N)C(=O)c3ccc4ccccc4c3)C2=O)cc(OC)c1OC | 53.4%
32 | C#CCN(CC#C)C(=O)CCCCCCCCC=C | 97% (active)
33 | CCNc1ncnc2c1cnn2C | 2.45%
34 | Cc1ccc(C(c2ccc(C)c(C)c2)C(O)C(O)C(O)C(O)CO)cc1C (stereo not given) | -2.9%
35 | CCCCNS(=O)(=O)c1cc(C(=O)O)cc(C(=O)O)c1 | 4.25%
36 | NC(=S)c1cc[n+]([O-])cc1 | 5.4%
37 | Cc1cccc(Cl)c1NC1=NCCN1C(=O)CC(=O)c1ccccc1 | 1.1%
38 | Clc1cccc(NNc2cccc(Cl)c2)c1 | -13.8%
39 | CCCCCCCCCCCCCCCCOc1ccc(C(=O)O)cc1 | 5.3%
40 | Cc1cc[n+](-c2nc3c([O-])n(C)c(=O)n(C)c-3n2)cc1 | 6%
